PAFAH1B3 FP inh = inhibitors of human PAFAH1B3. AID 492972. actives 0.28% (n = 340,000). Q15102. inhibition, % at 3.39 µM. recombinant PAFAH1B3, FP-rhodamine probe, fluorescence polarization;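 active = inhibition above the screen-wide average of all tested compounds plus 3 SD, cut at about 25% in these data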
Target sequence (Q15102 whole entry, looked up): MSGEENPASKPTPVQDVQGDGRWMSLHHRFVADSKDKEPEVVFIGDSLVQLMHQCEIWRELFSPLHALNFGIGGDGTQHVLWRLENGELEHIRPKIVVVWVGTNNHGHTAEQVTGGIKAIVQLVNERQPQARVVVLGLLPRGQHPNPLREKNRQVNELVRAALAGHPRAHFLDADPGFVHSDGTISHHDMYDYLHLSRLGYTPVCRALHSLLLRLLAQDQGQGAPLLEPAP
PAFAH1B2 inh = blocks human PAF acetylhydrolase 1b catalytic subunit 2. P68402. recombinant PAFAH1B2, FP-rhodamine activity probe, fluorescence polarization. inhibition, % at 3.39 µM. actives 1.2% (n = 340,000). AID 492953;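 active = inhibition above the mean of all tested compounds plus 3 SD, cut at about 24% in these data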
PME-1 inh = blocks human protein phosphatase methylesterase 1 | recombinant PME-1, FP-Rh probe fluorescence polarization | inhibition, % at 5.9 µM | actives 0.53% (n = 320,000) | AID 2130;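 active = inhibition above the campaign mean of all compounds plus 3 SD, cut at about 26% in these data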;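 also: competitive labeling of PME-1 active site by serine hydrolase directed probe; inhibitors block probe labeling so polarization falls and inhibition rises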
Fam108B counter = Fam108B inhibition, counter-screen for RBBP9 inhibitors. inhibition, % at 9.51 µM. AID 1947. actives 0.33% (n = 300,000). recombinant Fam108B, FP-Rh probe fluorescence polarization;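 active = inhibition above the screen mean inhibition plus 3 SD, computed separately per campaign, cut at about 18% in these data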;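 also: inhibitors lower polarization as less probe binds the enzyme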
PAFAH2 inh = PAFAH2 (human) inhibition; actives 0.99% (n = 340,000); recombinant PAFAH2, FP-rhodamine activity probe, fluorescence polarization; inhibition, % at 3.39 µM;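 active = inhibition above the mean over all tested compounds plus 3 SD, cut at about 30% in these data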;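 also: inhibitors block probe labeling of enzyme so polarization drops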
pPAFAH FP inh = pPAFAH (human) enzyme inhibition | recombinant pPAFAH, FP-rhodamine probe fluorescence polarization | inhibition, % at 3.39 µM | actives 1.5% (n = 330,000);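 active = inhibition above the mean inhibition across the screen plus 3 SD, cut at about 25% in these data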;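 also: inhibitors block binding of the rhodamine activity-based probe so polarization drops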
Target sequence (Q13093 whole entry, looked up): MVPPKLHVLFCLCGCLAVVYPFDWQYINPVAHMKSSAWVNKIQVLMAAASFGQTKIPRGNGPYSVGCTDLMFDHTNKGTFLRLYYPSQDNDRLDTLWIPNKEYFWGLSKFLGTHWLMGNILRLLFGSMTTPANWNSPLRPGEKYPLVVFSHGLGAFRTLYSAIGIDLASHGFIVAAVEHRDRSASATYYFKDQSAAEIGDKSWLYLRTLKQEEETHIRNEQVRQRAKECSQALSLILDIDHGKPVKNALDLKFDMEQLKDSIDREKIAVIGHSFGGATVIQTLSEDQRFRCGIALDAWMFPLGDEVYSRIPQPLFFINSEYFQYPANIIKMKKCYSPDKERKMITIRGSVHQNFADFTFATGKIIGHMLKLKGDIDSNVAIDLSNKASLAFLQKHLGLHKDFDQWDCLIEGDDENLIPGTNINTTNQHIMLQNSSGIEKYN
Large screens that a line does not name were inactive. Hits are enriched below; roughly 2.8% of the tested compounds scored in any of these assays.

CCn1c2ccccc2c2cc(NC(=O)c3coc(=O)c(Br)c3)ccc21	none (no result: PAFAH1B3 FP inh, PAFAH1B2 inh, PAFAH2 inh)
Cc1ccc(-c2nc(C)sc2CC(=O)OCC(=O)Nc2cccc([N+](=O)[O-])c2)cc1	none
COc1ccc(NS(=O)(=O)c2cccc(-c3n[nH]c(=S)n3Cc3ccccc3)c2)cc1	pPAFAH FP inh 27
C[C@]12CCC[C@H](O1)c1c(cc3c(c1O)C(=O)c1c(O)cc(O)cc1C3=O)O2	PAFAH2 inh 30, pPAFAH FP inh 27
C(=N\Nc1nc2ccccc2[nH]1)/c1cccc2cccnc12	PME-1 inh 51.5
NC(=O)C1(N2CCCCC2)CCN(CC(=O)Nc2ccc(Oc3ccccc3)cc2)CC1	pPAFAH FP inh 28
COc1cc(/C=N/N2CCN(c3ccc(Cl)cc3)CC2)cc(OC)c1OC(C)=O	PAFAH1B2 inh 25
CCN1C(=O)c2cccc3c(S(=O)(=O)N(C(C)=O)c4ccc(OC(C)=O)cc4)ccc1c23	none (no result: PME-1 inh, Fam108B counter)
O=C(O)c1ccccc1/C=N/NC(=O)c1cc(-c2ccco2)nc2ccccc12	pPAFAH FP inh 32.0
O=C1C(=O)c2ccccc2C([O-])=C1[n+]1ccccc1	none
N#Cc1cccc(NS(=O)(=O)c2ccccc2Cl)c1	none (no result: Fam108B counter)
Cc1ccc(NC(=O)CSCc2cc(=O)n3ccsc3n2)c(C)c1	none
CC(NC(=O)Cn1cccc1)c1ccccc1 (centres undefined)	none
CCOC(=O)N1CCN(C(=O)N2CCOCC2)CC1	none
CC(C)=CCC/C(C)=C/CNC(=O)C[C@H]1C[C@H](C(=O)N2CCCCC2)[C@@]2(CCc3ccccc3)c3[nH]c4cc(CCC(=O)N(C)C)ccc4c3CCN2C1=O	none (no result: PME-1 inh, Fam108B counter)
CCn1c2ccccc2c2cc(NC(=O)c3ccc(=O)oc3)ccc21	pPAFAH FP inh 33 (no result: PAFAH1B3 FP inh, PAFAH1B2 inh, PAFAH2 inh)
COc1cc(/C=C2/C(=O)NN(c3ccc(F)cc3)C2=O)cc(Cl)c1O	none
CCOc1ccc(NC(=S)NNc2ccnc3cc(Cl)ccc23)cc1	PME-1 inh 38
Cc1ccccc1C(=O)c1cccn1CC(=O)NCc1ccc(Cl)cc1	PAFAH1B2 inh 30.6
COC(=O)c1ccc(OC(=O)c2ccco2)cc1	none
CCOC(=O)N1CCN(C(=O)C(CC(C)C)NS(=O)(=O)c2ccc(C)cc2)CC1 (centres undefined)	none (no result: Fam108B counter)
Cc1cc(O)cc(C)c1NS(=O)(=O)c1ccc2ccccc2c1	none
O=C1C=C(NCc2ccc(Cl)cc2)CC(c2ccco2)C1 (centres undefined)	PAFAH1B2 inh 29
CCOC(=O)c1c2c(n(-c3ccc(OC)cc3)c1C)C(=O)C(=O)c1ccccc1-2	PAFAH1B3 FP inh 76.5, PAFAH1B2 inh 30.5, PAFAH2 inh 55.8 (no result: PME-1 inh, Fam108B counter, pPAFAH FP inh)
CC1CCC2(CC1)NC(=O)N(CC(=O)Nc1sc3c(c1C(N)=O)CCC3)C2=O (centres undefined)	pPAFAH FP inh 25
COc1ccc(C2CC2/C(C)=N/OC(=O)c2cccs2)cc1 (centres undefined)	none
Cn1ncn2c(=O)c3c(nc12)-c1ccccc1CC31CCCC1	none
CN1C2CCC1CC(OC(=O)C(CO)c1ccccc1)C2 (centres undefined)	none
Cc1ccccc1NC(=O)COC(=O)C1C2CC3OC(=O)C1C3C2 (centres undefined)	none
COc1ccc(N(CC(=O)NCc2cccs2)S(=O)(=O)c2ccc(F)cc2)cc1	none (no result: Fam108B counter)
Cc1c(Cl)ccc2c1NC(=O)[C@]21N[C@@H](CCC(N)=O)[C@H]2C(=O)N(c3ccc(F)cc3)C(=O)[C@H]21	none
COc1ccccc1NC(=O)COC(=O)CCC1CCCC1	pPAFAH FP inh 29 (no result: PME-1 inh, Fam108B counter)
CC(=O)Nc1cc(NC(C)=O)c(N=Nc2ccccc2)cc1C	none
O=C(NCCCO)C(=O)NCCc1ccc(Cl)cc1	PAFAH1B2 inh 27.9
Cc1ccc(-n2cccc2/C=C2/C(=N)N3C(=NC2=O)SN=C3S(C)(=O)=O)cc1	PAFAH1B2 inh 27.7
O=C(O)c1[nH]c2ccccc2c1C(c1cc(Cl)cc([N+](=O)[O-])c1O)c1c(C(=O)O)[nH]c2ccccc12	PAFAH1B2 inh 61.6
CS(=O)(=O)C1=NSC2=NC(=O)/C(=C\c3ccc(OS(=O)(=O)c4ccccc4)cc3)C(=N)N21	PAFAH1B2 inh 24.9
COc1ccc(C(=O)NCC(=O)OCC(=O)Nc2cc(OC)ccc2OC)cc1	none
COc1ccc(CCNC(=O)c2ccc(=O)[nH]c2)cc1	none
CC(OCC(O)CN(C)Cc1nc2ccccc2c(=O)[nH]1)c1ccc(Cl)cc1 (centres undefined)	PAFAH1B2 inh 27.8
CN(C)c1ccc(C(=O)OCC(=O)NCCNC(=O)COC(=O)c2ccc(N(C)C)cc2)cc1	none
Cc1oc2c(c1C(=O)NCc1cccnc1)C(=O)c1ccccc1C2=O	none (no result: PAFAH1B3 FP inh, PAFAH1B2 inh, PAFAH2 inh)
O=S(=O)(NC12CC3CC(CC(C3)C1)C2)c1ccc(F)cc1	PAFAH1B2 inh 28
CCCCNC(=O)c1onc(CSc2ccccc2F)c1C(=O)O	none
CCCNS(=O)(=O)c1ccc(N2CCCC2=O)c([N+](=O)[O-])c1	none
COC(=O)c1c(-c2ccc(OC)cc2)sc2ccccc12	none (no result: PAFAH1B3 FP inh, PAFAH1B2 inh, Fam108B counter, PAFAH2 inh)
CC(C)(c1ccc(O)cc1)c1ccc(O)cc1	PAFAH1B2 inh 48
C(=N\Nc1nc(N2CCCCC2)nc(N2CCCCC2)n1)/c1c[nH]c2ccccc12	none
CCNC(=O)C(=O)NCCc1ccc(Cl)cc1	PAFAH1B2 inh 25.2
Cc1ccc(C2(C)NC(=O)N(CC(=O)Nc3ccc4[nH]c(=O)[nH]c4c3)C2=O)cc1 (centres undefined)	none
COc1ccc(NS(=O)(=O)c2ccc(-c3n[nH]c(=S)n3Cc3ccccc3)cc2)cc1	pPAFAH FP inh 25
COc1ccc2ccc3c(c2c1)N=C[C@]1(O3)N(C)c2ccccc2C1(C)C	PME-1 inh 45, pPAFAH FP inh 33
Cc1ccc(C)c(SCC(=O)NC(=O)NCc2ccccc2)c1	none
COc1ccc(NC(=O)CSc2nc3nc(-c4cccs4)cc(C(F)(F)F)c3c(=O)[nH]2)c(OC)c1	PME-1 inh 45.7
O=C(CCc1c[nH]c2ccccc12)NCCc1ccc(Cl)cc1	PAFAH1B2 inh 28.4
N/C(Cc1cccs1)=N\OC(=O)COc1ccc(Br)cc1	PAFAH1B2 inh 28
COc1ccc(S(=O)(=O)N(C)C[C@H]2Oc3ccc(NS(=O)(=O)c4ccc(F)cc4)cc3C(=O)N([C@H](C)CO)C[C@@H]2C)cc1	PAFAH1B2 inh 25 (no result: PME-1 inh, Fam108B counter)
NC1=NC(=O)/C(=C\c2ccco2)S1	pPAFAH FP inh 30.1
O=C(O)c1ccc2c(c1)C1C=CCC1C(c1ccncc1)N2 (centres undefined)	pPAFAH FP inh 25.4
CCN1CCN(c2cc(N3CCN(C(=O)c4ccco4)CC3)c3c4c(onc24)-c2ccccc2C3=O)CC1	pPAFAH FP inh 27.3
CCN1CCN(c2nc3c(c(=O)n(C)c(=O)n3C)n2CCSc2nccc(C)n2)CC1	none
O=C(COC(=O)c1ccc(Br)c(S(=O)(=O)N2CCOCC2)c1)NCCc1ccccc1	none (no result: PME-1 inh, Fam108B counter)
COc1ccc(N(C(=O)CNC(=O)c2ccco2)C(C(=O)NC2CCCCC2)c2ccco2)cc1 (centres undefined)	PAFAH1B2 inh 26
